Compound activity: PubChem BioAssay, Broad Institute
YB-1 expression: YB-1 expression inhibition; AID 434959; delta delta Cp (YB-1 minus CDIP) (no concentration beside the values); U2OS, qRT-PCR YB-1 vs CDIP delta delta Cp, 16 h; stronger effect = higher value; zero = DMSO, each unit about twofold; actives 0.37% (n = 30,000);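 active = delta delta Cp rounded down to an integer at or above 3, about 3 SD of DMSO wells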;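 also: higher means less YB-1 transcript or more CDIP transcript relative to DMSO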
U2OS ROS induce: raises reactive oxygen species in U2OS cancer cells; U2OS ROS induction, H2DCF-DA fluorescence; ROS induction (% of piperlongumine), % at 10 µM; actives 2% (n = 46,000); AID 624156; in the data active = ROS induction above about 79%, passing the limit was not always enough;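 also: 0% = DMSO vehicle median and 100% = reference compound median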
The depositor's hits bear a star; . = no result shown. Only some compounds are listed: those with a hit (about 2.3% of all), similar ones and a draw of the others.

SMILES	YB-1 expression	U2OS ROS induce
CCOC(=O)c1nnn2c1nc(N(CC)CC)c1ccccc12	-0.57	37
Cc1c(C(=O)N(C)C)sc2c1c(=O)n(-c1ccccc1C(F)(F)F)c(=O)n2CC(N)=O	.	10
CCN(Cc1ccccc1)C(=O)CSc1nc2ccccc2c2nc3ccccc3n12	.	0
C[C@@H]1CN([C@@H](C)CO)C(=O)c2cccc(NS(C)(=O)=O)c2O[C@H]1CN(C)Cc1ccc(Oc2ccccc2)cc1	0.014	10
COc1ccc(CCNC(=O)[C@@]2(Sc3ccc(C)cc3)CC(=O)N(C3CCCCC3)[C@@H]2c2ccc(CO)cc2I)cc1	-0.11	160*
CC(C)(C)C(=O)Nc1nnc(SCc2ccc(Cl)cc2Cl)s1	.	10
C[C@H]1CN([C@@H](C)CO)C(=O)c2cc(NC(=O)Cc3ccccc3)ccc2O[C@@H]1CN(C)Cc1ccc(Oc2ccccc2)cc1	-0.31	190*
C[C@H](CO)N1C[C@H](C)[C@@H](CN(C)Cc2ccc(Oc3ccccc3)cc2)Oc2ccc(NC(=O)NC3CCCCC3)cc2C1=O	-0.0026	87*
C/C(=C/CCC(CO)C1CCC2(C)C3CCC4C(C)(C)C(OC5OC(CO)C(O)C(O)C5O)CCC45CC35CCC12C)COC1OC(COC2OC(CO)C(O)C(O)C2O)C(O)C(O)C1O (stereo not drawn)	5.8*	-7
CC(C)CNC(=O)C1CCN(C(=O)c2ccc(F)cc2)CC1	.	-16
Cn1cc(C2=C(c3cn(CCCSC(=N)N)c4ccccc34)C(=O)NC2=O)c2ccccc21	0.53	76*
O=C(c1ccc(CSc2cccc3cccnc23)cc1)N1CCOCC1	.	-16
COc1cc(O)c(C(=O)CCc2ccc(OC)c(OC)c2)c(OC)c1	4.9*	22
COC(=O)Nc1c(C)cc(C)cc1C	.	-9
Cc1ccc(-c2cc(C(F)(F)F)n3nc(C(=O)NCc4ccco4)cc3n2)cc1	.	39
C[C@H](CO)N1C[C@H](C)[C@H](CN(C)C(=O)Nc2ccc(F)cc2)Oc2ncc(-c3cccc(C(F)(F)F)c3)cc2C1=O	0.057	91*
Cc1ccc(-n2nnc3c(SCC(=O)N4CCCC4)ncnc32)cc1	.	134*
C[C@H]1CN([C@@H](C)CO)C(=O)CCCn2cc(nn2)CO[C@H]1CN(C)S(=O)(=O)c1ccccc1	-0.064	-22
CCc1nnc(NC(=O)Cc2coc3ccc(C)cc23)s1	.	7
O=C1O[C@H](c2ccccc2)[C@H](c2ccccc2)N2[C@H]1[C@@H](C(=O)O)[C@]1(C(=O)Nc3ccc(C#CC4(O)CCCCCC4)cc31)[C@H]2c1ccc(OCCO)cc1	0.0048	16
C=CCN1C(=O)C2(C(C#N)=C(N)Oc3c2c(=O)oc2ccccc32)c2ccccc21 (stereo not drawn)	-0.13	13
COc1ccccc1NC(=O)CC(c1ccccc1)c1ccc(C)cc1O (stereo not drawn)	.	9
N#CCN(CC#N)C(=O)c1ccc(C(=O)N(CC#N)CC#N)cc1	.	5
C=CCNC(=O)[C@@H]1[C@H]2C(=O)O[C@H](c3ccccc3)[C@H](c3ccccc3)N2[C@H](c2ccc(O)cc2)[C@@]12C(=O)N(C(=O)OCCOC)c1ccccc12	0.058	53
Cc1ccc(-c2cc(C(F)F)n3ncc(C(=O)NCCCN4CCOCC4)c3n2)cc1	.	137*
SMILES	YB-1 expression	U2OS ROS induce
Cc1noc(C)c1S(=O)(=O)Nc1cccc2c1O[C@H](CN(C)S(=O)(=O)c1ccc(Cl)cc1)[C@H](C)CN([C@@H](C)CO)C2=O	-0.21	103*
C=C1C2=C(O[C@H](/C(C)=C/C(C)CC(C)CC)[C@@H](O)[C@@H]2O)C(=O)N1OC (stereo partly drawn)	-0.38	149*
CCc1ccc(NC(=O)Cn2nc(-c3ccc(OC)cc3)ccc2=O)cc1	.	6
C[N+]1(C)CCCC(OC(=O)C(O)(c2ccccc2)c2ccccc2)C1 (stereo not drawn)	8.9*	-11
C[C@@H]1CCCCO[C@H](CN(C)S(=O)(=O)c2ccccc2)[C@@H](C)CN([C@H](C)CO)C(=O)c2cc(NC(=O)c3ccncc3)ccc2O1	0.0017	1
NC(=O)C1CCN(C(=O)c2n[nH]c(=O)c3ccccc23)CC1	.	-18
Cc1ccc(S[C@]2(C(=O)NC(C)C)CC(=O)N(C(C)C)[C@@H]2c2ccc(CO)cc2I)cc1	-0.34	176*
C[C@@H]1CN([C@@H](C)CO)C(=O)c2cccc(NC(=O)c3ccc(-c4nccs4)cc3)c2O[C@@H]1CN(C)Cc1ccc(-c2ccccc2)cc1	-0.13	67
COC(=O)c1cn(CC(N)=O)c2ccccc12	.	-8
C[C@@H]1CN([C@@H](C)CO)C(=O)c2cc(NC(=O)Nc3cccc4ccccc34)ccc2O[C@@H]1CN(C)C(=O)Nc1ccc(C(F)(F)F)cc1	-0.22	42
CN(Cc1ccccc1)C(=O)CCN1C(=O)COc2ccccc21	.	-15
C[C@H]1CN([C@@H](C)CO)C(=O)c2cc(NC(=O)Nc3cccc4ccccc34)ccc2O[C@@H]1CN(C)C(=O)Nc1ccc(C(F)(F)F)cc1	-0.15	80*
C[C@H]1CN([C@@H](C)CO)C(=O)c2cc(NS(=O)(=O)c3cccs3)ccc2O[C@H]1CN(C)Cc1ccc(Oc2ccccc2)cc1	-0.082	2
COc1cc(OC)c(NC(=O)CN(C)S(=O)(=O)c2ccc(C)cc2)cc1Cl	.	1
Cc1sc(C)c(CNc2ccccc2)c1CNc1ccccc1	.	-11
CCCN(CCC)C(=O)CSc1nc2ccsc2c(=O)n1-c1ccc(Br)cc1	.	1
Cc1ccc(S(=O)(=O)N(C)C[C@@H]2Oc3ccc(NC(=O)Nc4c(C)noc4C)cc3CC(=O)N([C@H](C)CO)C[C@H]2C)cc1	-0.13	-1
Cc1nc2c(c(C)nn2C(C)(C)C)c(C)c1CCC(=O)NCCCc1ccccc1	.	16
CCOC(=O)c1sc2sc(C(=O)OCC)c(-c3ccc(Cl)cc3)c2c1N	0.083	93*
Cc1ccc(NC(=O)CSc2nnc(-c3ccncc3)n2-c2ccc(Cl)cc2)cc1F	.	7
C[C@@H]1CN([C@H](C)CO)C(=O)Cc2cc(NC(=O)NC3CCCCC3)ccc2O[C@@H]1CN(C)Cc1ccc(-c2ccccc2)cc1	0.21	98*
COC(=O)C1SCCN1C(=O)c1cc(-c2ccc(Cl)cc2)oc1C (stereo not drawn)	.	20
CCOC(=O)c1sc2nc(C)nc(N(C)Cc3ccccc3)c2c1C	.	9
COc1ccc(S(=O)(=O)NCc2csc(-c3ccccc3)n2)cc1OC	.	-14
COc1cc(C(=O)C(C#N)c2nc3ccccc3s2)cc(OC)c1OC (stereo not drawn)	.	-14
COc1ccc(S(=O)(=O)N(C)C[C@@H]2Oc3ccc(NC(=O)Nc4ccc(F)cc4)cc3CC(=O)N([C@H](C)CO)C[C@H]2C)cc1	0.2	-14
C[C@H]1CN([C@@H](C)CO)C(=O)Cc2cc(NS(=O)(=O)c3cccs3)ccc2O[C@H]1CN(C)Cc1ccc(-c2ccccc2)cc1	-0.23	46
COC(=O)CCCCCCC(=O)N/N=C/c1cc(OC)c(OC)cc1[N+](=O)[O-]	-0.28	119*
C[C@@H]1CN([C@H](C)CO)C(=O)c2cccc(NC(=O)c3ccc(-c4nccs4)cc3)c2O[C@H]1CN(C)Cc1ccc(C(=O)Nc2ccccc2N)cc1	-0.66	95*
CCN(CC)c1ccc(-c2cc(C(=O)O)c3c(ccc4ccccc43)n2)cc1	.	440*
